Measured values published in PubChem BioAssay AID1159580 (chemical genetic matrix, 2015).
Several values for one entry are separate records, joined by “and”; a condition that tells them apart may be missing. Identical values can stand only once. About 2,000 (36%) of roughly 5,500 compounds were called active. Inconclusive results (about 18%) are left out. No stated cut-off is given here; in the data, active means normalized growth mostly below about 0.91 (no sharp cut-off); inconclusive means no clear call, values can overlap the other calls; inactive means mostly above about 0.92. This is one part of the list.

Test: chemical genetic growth profiling, strain panel (AID 1159580);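 further: tested at 20 µM; growth read once vehicle control cultures reached saturation at 30 °C; 1 = growth at the plate median or of vehicle wells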
Settings: S. cerevisiae deletion strains, growth OD
[1] = locus YDL101C, strain DUN1, stronger effect = lower value
[2] = locus YHR030C, strain SLT2, stronger effect = lower value
[3] = locus YHR079C, strain IRE1, stronger effect = lower value
[4] = locus YJL095W, strain BCK1, stronger effect = lower value
[5] = locus YJR066W, strain TOR1, stronger effect = lower value
[6] = locus YLR113W, strain HOG1, stronger effect = lower value
[7] = locus YNL183C, strain NPR1, stronger effect = lower value
[8] = locus YOR061W, strain CKA2, stronger effect = lower value
[9] = locus YOR231W, strain MKK1, stronger effect = lower value
[10] = locus YPL256C, strain CLN2, stronger effect = lower value

NC(=NC(=O)c1ccc(Cl)cc1)c1cccs1
normalized growth (locus YAR019C, strain CDC15, stronger effect = lower value): 0.944 (inactive) | normalized growth (locus YBL105C, strain PKC1, stronger effect = lower value): 0.964 (inactive) | normalized growth (locus YBR135W, strain CKS1, stronger effect = lower value): 0.95 (inactive) | normalized growth (locus YBR136W, strain MEC1, stronger effect = lower value): 0.949 (inactive) | normalized growth (locus YBR160W, strain CDC28, stronger effect = lower value): 0.951 (inactive) | normalized growth (locus YDL017W, strain CDC7, stronger effect = lower value): 0.964 (inactive) | normalized growth (locus YDL028C, strain MPS1, stronger effect = lower value): 0.933 (inactive) | normalized growth [1]: 0.969 (inactive) | normalized growth (locus YDL108W, strain KIN28, stronger effect = lower value): 0.946 (inactive) | normalized growth (locus YDL132W, strain cdc53, stronger effect = lower value): 0.951 (inactive) | normalized growth (locus YDL214C, strain PRR2, stronger effect = lower value): 0.8 (inactive) | normalized growth (locus YDR052C, strain DBF4, stronger effect = lower value): 0.96 (inactive) | normalized growth (locus YDR054C, strain cdc34, stronger effect = lower value): 0.951 (inactive) | normalized growth (locus YDR226W, strain ADK1, stronger effect = lower value): 0.951 (inactive) | normalized growth (locus YDR477W, strain SNF1, stronger effect = lower value): 0.828 (inactive) | normalized growth (locus YER123W, strain YCK3, stronger effect = lower value): 0.81 (inactive) | normalized growth (locus YER133W, strain GLC7, stronger effect = lower value): 0.775 (inactive) | normalized growth (locus YFL009W, strain cdc4, stronger effect = lower value): 0.954 (inactive) | normalized growth (locus YFL029C, strain CAK1, stronger effect = lower value): 0.949 (inactive) | normalized growth (locus YFR003C, strain YPI1, stronger effect = lower value): 0.959 (inactive) | normalized growth (locus YFR019W, strain FAB1, stronger effect = lower value): 0.938 (inactive) | normalized growth (locus YFR028C, strain CDC14, stronger effect = lower value): 0.948 (inactive) | normalized growth (locus YGR040W, strain KSS1, stronger effect = lower value): 0.833 (inactive) | normalized growth (locus YGR052W, strain FMP48, stronger effect = lower value): 0.794 (inactive) | normalized growth (locus YGR092W, strain DBF2, stronger effect = lower value): 0.533 (inactive) | normalized growth [2]: 0.902 (inactive) | normalized growth [3]: 0.698 (inactive) | normalized growth (locus YHR082C, strain KSP1, stronger effect = lower value): 0.934 (inactive) | normalized growth (locus YHR205W, strain SCH9, stronger effect = lower value): 0.798 (inactive) | normalized growth (locus YIL147C, strain SLN1, stronger effect = lower value): 0.956 (inactive) | normalized growth [4]: 0.795 (inactive) | normalized growth (locus YJL128C, strain PBS2, stronger effect = lower value): 0.921 (inactive) | normalized growth (locus YJL157C, strain FAR1, stronger effect = lower value): 0.833 (inactive) | normalized growth (locus YJR016C, strain ILV3, stronger effect = lower value): 0.957 (inactive) | normalized growth (locus YJR066W, strain TOR1 (second series), stronger effect = lower value): 0.904 (inactive) | normalized growth [5]: 0.884 (inactive) | normalized growth (locus YKL048C, strain ELM1, stronger effect = lower value): 0.901 (inactive) | normalized growth (locus YKL067W, strain YNK1, stronger effect = lower value): 0.824 (inactive) | normalized growth (locus YKL101W, strain HSL1, stronger effect = lower value): 0.877 (inactive) | normalized growth (locus YKL193C, strain SDS22, stronger effect = lower value): 0.942 (inactive) | normalized growth (locus YKL203C, strain TOR2, stronger effect = lower value): 0.9 (inactive) | normalized growth [6]: 0.607 (active) | normalized growth (locus YLR133W, strain CKI1, stronger effect = lower value): 0.83 (inactive) | normalized growth (locus YLR403W, strain SFP1, stronger effect = lower value): 0.789 (inactive) | normalized growth (locus YML070W, strain DAK1, stronger effect = lower value): 0.774 (inactive) | normalized growth (locus YMR001C, strain CDC5, stronger effect = lower value): 0.948 (inactive) | normalized growth (locus YMR205C, strain PFK2 (second series), stronger effect = lower value): 0.836 (inactive) | normalized growth (locus YMR277W, strain FCP1, stronger effect = lower value): 0.942 (inactive) | normalized growth (locus YNL006W, strain LST8, stronger effect = lower value): 0.97 (inactive) | normalized growth (locus YNL020C, strain ARK1, stronger effect = lower value): 0.821 (inactive) | normalized growth (locus YNL161W, strain CBK1, stronger effect = lower value): 0.95 (inactive) | normalized growth [7]: 0.721 (inactive) | normalized growth (locus YNL207W, strain RIO2, stronger effect = lower value): 0.949 (inactive) | normalized growth (locus YNL222W, strain SSU72, stronger effect = lower value): 0.957 (inactive) | normalized growth (locus YNL307C, strain MCK1 (second series), stronger effect = lower value): 0.82 (inactive) | normalized growth (locus YOL078W, strain AVO1, stronger effect = lower value): 0.944 (inactive) | normalized growth (locus YOL136C, strain PFK27, stronger effect = lower value): 0.774 (inactive) | normalized growth [8]: 0.82 (inactive) | normalized growth (locus YOR119C, strain RIO1, stronger effect = lower value): 0.834 (inactive) | normalized growth [9]: 0.734 (inactive) | normalized growth (locus YOR329C, strain SCD5, stronger effect = lower value): 0.949 (inactive) | normalized growth (locus YPL031C, strain PHO85, stronger effect = lower value): 0.8 (inactive) | normalized growth (locus YPL153C, strain RAD53, stronger effect = lower value): 0.844 (inactive) | normalized growth (locus YPL204W, strain HRR25, stronger effect = lower value): 0.806 (inactive) | normalized growth (locus YPL209C, strain IPL1, stronger effect = lower value): 0.955 (inactive) | normalized growth [10]: 0.67 (active) | normalized growth (locus YPR025C, strain CCL1, stronger effect = lower value): 0.953 (inactive) | normalized growth (locus YPR106W, strain ISR1, stronger effect = lower value): 0.932 (inactive) | normalized growth (locus YPR111W, strain DBF20, stronger effect = lower value): 0.915 (inactive) | normalized growth (strain NNK1, stronger effect = lower value): 0.932 (inactive) | normalized growth (strain TSCII, stronger effect = lower value): 0.939 (inactive)

O=C(O)CCCCCCCCCCCCC1C=CCC1 (centres undefined)
normalized growth (locus YBR021W, strain FUR4, stronger effect = lower value): 0.186 (active) | normalized growth (locus YBR229C, strain ROT2, stronger effect = lower value): 1.01 (inactive) | normalized growth (locus YCL029C, strain bik1, stronger effect = lower value): 0.939 (inactive) | normalized growth (locus YDL035C, strain GPR1, stronger effect = lower value): 0.87 (inactive) | normalized growth (locus YDL074C, strain BRE1, stronger effect = lower value): 0.653 (active) | normalized growth [1]: 0.958 (inactive) | normalized growth (locus YDL134C, strain PPH21, stronger effect = lower value): 0.93 (inactive) | normalized growth (locus YDL185W, strain tfp1, stronger effect = lower value): 1.01 (inactive) | normalized growth (locus YDL192W, strain arf1, stronger effect = lower value): 0.82 (active) | normalized growth (locus YDR101C, strain arx1, stronger effect = lower value): 0.883 (active) | normalized growth (locus YDR162C, strain NBP2, stronger effect = lower value): 0.911 (inactive) | normalized growth (locus YDR318W, strain mcm21, stronger effect = lower value): 0.946 (inactive) | normalized growth (locus YDR388W, stronger effect = lower value): 0.976 (inactive) | normalized growth (locus YDR502C, strain sam2, stronger effect = lower value): 0.917 (active) | normalized growth (locus YEL061C, strain CIN8, stronger effect = lower value): 0.971 (inactive) | normalized growth (locus YER110C, stronger effect = lower value): 1.01 (inactive) | normalized growth (locus YER155C, strain BEM2, stronger effect = lower value): 0.745 (active) | normalized growth (locus YER167W, strain BCK2, stronger effect = lower value): 1.01 (inactive) | normalized growth (locus YGL078C, strain dbp3, stronger effect = lower value): 0.973 (inactive) | normalized growth (locus YGL086W, strain mad1, stronger effect = lower value): 0.853 (active) | normalized growth (locus YGL248W, strain PDE1, stronger effect = lower value): 0.865 (active) | normalized growth (locus YGR135W, strain pre9, stronger effect = lower value): 0.953 (inactive) | normalized growth (locus YGR252W, strain gcn5, stronger effect = lower value): 0.78 (inactive) | normalized growth [2]: 0.311 (active) and 0.959 (inactive) | normalized growth (locus YHR079C, strain IRE1 (second series), stronger effect = lower value): 0.98 (inactive) | normalized growth [3]: 0.935 (inactive) | normalized growth (locus YHR094C, strain hxt1, stronger effect = lower value): 1 (inactive) | normalized growth (locus YHR129C, strain ARP1, stronger effect = lower value): 0.885 (active) | normalized growth (locus YHR200W, strain rpn10, stronger effect = lower value): 1 (inactive) | normalized growth (locus YIL066C, strain RNR3, stronger effect = lower value): 0.841 (active) | normalized growth (locus YIL073C, strain SPO22, stronger effect = lower value): 0.604 (active) | normalized growth (locus YIL125W, strain kgd1, stronger effect = lower value): 0.99 (inactive) | normalized growth (locus YIR030C, strain dcg1, stronger effect = lower value): 0.998 (inactive) | normalized growth [4]: 0.542 (active) and 0.952 (inactive) | normalized growth (locus YJL134W, strain LCB3, stronger effect = lower value): 1.02 (inactive) | normalized growth (locus YJL168C, strain set2, stronger effect = lower value): 0.999 (inactive) | normalized growth (locus YJL187C, strain SWE1 (second series), stronger effect = lower value): 0.867 (inactive) | normalized growth (locus YJR043C, strain POL32, stronger effect = lower value): 0.919 (inactive) | normalized growth [5]: 0.931 (inactive) | normalized growth (locus YJR075W, strain HOC1, stronger effect = lower value): 0.967 (inactive) | normalized growth (locus YKL009W, strain mrt4, stronger effect = lower value): 0.972 (inactive) | normalized growth (locus YKL068W, stronger effect = lower value): 1.01 (inactive) | normalized growth (locus YKL085W, strain MDH1 (second series), stronger effect = lower value): 1.01 (inactive) | normalized growth (locus YKL085W, strain MDH1, stronger effect = lower value): 1.01 (inactive) | normalized growth (locus YKL190W, strain CNB1, stronger effect = lower value): 0.761 (active) | normalized growth (locus YKR001C, strain vps1, stronger effect = lower value): 0.337 (active) | normalized growth (locus YLR039C, strain RIC1, stronger effect = lower value): 0.422 (active) | normalized growth (locus YLR058C, strain SHM2, stronger effect = lower value): 0.902 (inactive) | normalized growth (locus YLR102C, strain apc9, stronger effect = lower value): 0.998 (inactive) | normalized growth [6]: 0.995 (inactive) | normalized growth (locus YLR262C, strain YPT6, stronger effect = lower value): 0.476 (active) | normalized growth (locus YLR268W, strain sec22, stronger effect = lower value): 0.812 (active) | normalized growth (locus YLR330W, strain CHS5, stronger effect = lower value): 0.822 (active) | normalized growth (locus YLR342W, strain FKS1 (second series), stronger effect = lower value): 0.854 (inactive) | normalized growth (locus YLR371W, strain rom2, stronger effect = lower value): 0.992 (inactive) | normalized growth (locus YLR418C, strain cdc73, stronger effect = lower value): 0.632 (active) | normalized growth (locus YML016C, strain PPZ1, stronger effect = lower value): 1.03 (inactive) | normalized growth (locus YML032C, strain rad52, stronger effect = lower value): 0.977 (inactive) | normalized growth (locus YML124C, strain tub3, stronger effect = lower value): 0.998 (inactive) | normalized growth (locus YMR078C, strain ctf18, stronger effect = lower value): 1.01 (inactive) | normalized growth (locus YMR223W, strain ubp8, stronger effect = lower value): 0.871 (active) | normalized growth (locus YMR263W, strain SAP30, stronger effect = lower value): 0.915 (inactive) | normalized growth (locus YMR307W, strain GAS1, stronger effect = lower value): 1.13 (inactive) | normalized growth (locus YNL067W, strain RPL9B, stronger effect = lower value): 0.933 (inactive) | normalized growth (locus YNL153C, strain GIM3, stronger effect = lower value): 0.808 (active) | normalized growth [7]: 0.903 (inactive) | normalized growth (locus YNL233W, strain BNI4, stronger effect = lower value): 0.652 (active) | normalized growth (locus YNL250W, strain rad50, stronger effect = lower value): 1.02 (inactive) | normalized growth (locus YNL271C, strain bni1, stronger effect = lower value): 0.976 (inactive) | normalized growth (locus YNL298W, strain CLA4, stronger effect = lower value): 0.944 (inactive) | normalized growth (locus YNL307C, strain MCK1, stronger effect = lower value): 0.585 (active) | normalized growth (locus YNR052C, strain pop2, stronger effect = lower value): 0.988 (inactive) | normalized growth (locus YOL006C, strain TOP1, stronger effect = lower value): 0.764 (inactive) | normalized growth (locus YOL012C, strain htz1): 0.57 (inactive) | normalized growth (locus YOL147C, strain pex11, stronger effect = lower value): 0.871 (active) | normalized growth [8]: 0.987 (inactive) | normalized growth (locus YOR069W, strain VPS5, stronger effect = lower value): 0.956 (inactive) | normalized growth (locus YOR136W, strain idh2, stronger effect = lower value): 0.976 (inactive) | normalized growth (locus YOR144C, strain elg1, stronger effect = lower value): 0.901 (active) | normalized growth (locus YOR184W, strain ser1, stronger effect = lower value): 0.726 (active) | normalized growth [9]: 0.954 (inactive) | normalized growth (locus YOR316C, strain cot1, stronger effect = lower value): 0.999 (inactive) | normalized growth [10]: 1.04 (inactive) | normalized growth (locus YPR119W, strain clb2, stronger effect = lower value): 0.993 (inactive) | normalized growth (locus YPR141C, strain kar3, stronger effect = lower value): 1.01 (inactive) | normalized growth (locus YPR163C, strain tif3, stronger effect = lower value): 0.921 (inactive) | normalized growth (locus YPR167C, strain met16, stronger effect = lower value): 0.989 (inactive) | normalized growth (strain wtn01, stronger effect = lower value): 0.908 (inactive)
